Experiments:
Assay in all cases: log2 ratio of Biotin-Ahx-Ub-VS probe labelling (fragment/DMSO); higher = less target engagement (more negative = stronger competition), active = hit call of the paper (q ≤ 0.05, log2 ratio ≤ -1)
Conditions in all cases: compound concentration: 200 uM; treatment time: 3 h
[1] = target: T1, OTUD6B (UniProt Q8N6M0)
T1 sequence (whole entry): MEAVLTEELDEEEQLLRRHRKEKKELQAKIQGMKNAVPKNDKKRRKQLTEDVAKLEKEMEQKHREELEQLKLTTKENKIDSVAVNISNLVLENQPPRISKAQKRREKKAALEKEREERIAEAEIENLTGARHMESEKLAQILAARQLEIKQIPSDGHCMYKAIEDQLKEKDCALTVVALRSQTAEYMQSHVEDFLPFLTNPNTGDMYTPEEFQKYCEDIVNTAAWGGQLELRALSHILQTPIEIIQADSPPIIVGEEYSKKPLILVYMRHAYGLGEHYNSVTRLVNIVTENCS
Method in brief: (§1)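 Lysate from HEK293T cells, 495 µg per sample in Tris/CHAPS/IGEPAL buffer with protease inhibitors, was treated for 3 h in triplicate with fragment at 200 µM or vehicle. Biotin-Ahx-Ub-VS was next added at 0.5 µM final for 1 h. The labelled DUBs were enriched with NeutrAvidin, digested with LysC and trypsin, and run by diaPASEF LC-MS/MS, with values given as average log2 fragment/vehicle ratios by unpaired t-test on global-median-normalised Spectronaut quantities of proteins with ≥2 unique peptides.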

[2] = target: T2, OTUD7B (UniProt Q6GQQ9)
T2 sequence (whole entry): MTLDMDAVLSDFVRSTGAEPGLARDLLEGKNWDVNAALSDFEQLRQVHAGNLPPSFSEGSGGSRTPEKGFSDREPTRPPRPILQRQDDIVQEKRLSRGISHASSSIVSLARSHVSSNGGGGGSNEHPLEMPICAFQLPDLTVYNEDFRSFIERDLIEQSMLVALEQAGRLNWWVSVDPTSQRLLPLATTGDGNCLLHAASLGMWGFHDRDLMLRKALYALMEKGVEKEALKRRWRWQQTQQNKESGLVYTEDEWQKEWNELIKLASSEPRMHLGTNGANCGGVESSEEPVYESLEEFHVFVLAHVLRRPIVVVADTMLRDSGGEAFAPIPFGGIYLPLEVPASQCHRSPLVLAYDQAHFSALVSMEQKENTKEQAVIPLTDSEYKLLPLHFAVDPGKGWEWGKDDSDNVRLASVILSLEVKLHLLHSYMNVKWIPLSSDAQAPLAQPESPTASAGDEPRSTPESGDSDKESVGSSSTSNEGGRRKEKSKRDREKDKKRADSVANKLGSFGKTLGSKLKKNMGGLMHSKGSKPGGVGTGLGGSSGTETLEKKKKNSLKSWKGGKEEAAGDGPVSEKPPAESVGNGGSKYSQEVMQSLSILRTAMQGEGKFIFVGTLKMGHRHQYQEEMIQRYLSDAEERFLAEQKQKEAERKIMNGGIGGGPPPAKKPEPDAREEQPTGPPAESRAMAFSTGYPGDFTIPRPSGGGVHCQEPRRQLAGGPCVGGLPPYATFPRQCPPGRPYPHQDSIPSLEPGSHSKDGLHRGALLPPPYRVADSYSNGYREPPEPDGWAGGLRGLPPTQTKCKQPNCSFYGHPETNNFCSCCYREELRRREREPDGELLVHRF
Method in brief: as §1

[3] = target: PRPF8 (UniProt Q6P2Q9)
Method in brief: as §1

[4] = target: T3, PSMD7 (UniProt P51665)
T3 sequence (whole entry): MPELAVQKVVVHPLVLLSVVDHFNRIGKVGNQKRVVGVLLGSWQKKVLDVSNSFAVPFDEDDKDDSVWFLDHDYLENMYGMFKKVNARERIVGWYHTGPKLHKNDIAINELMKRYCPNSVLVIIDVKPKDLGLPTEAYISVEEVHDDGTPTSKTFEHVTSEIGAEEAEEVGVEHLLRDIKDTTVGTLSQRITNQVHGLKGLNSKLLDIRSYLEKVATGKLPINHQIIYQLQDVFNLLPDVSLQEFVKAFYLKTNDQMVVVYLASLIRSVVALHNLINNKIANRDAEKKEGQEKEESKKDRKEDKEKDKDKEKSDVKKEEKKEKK
Method in brief: as §1

[5] = target: UCHL1 (UniProt P09936)
Chain of UCHL1 (P09936 whole entry, looked up): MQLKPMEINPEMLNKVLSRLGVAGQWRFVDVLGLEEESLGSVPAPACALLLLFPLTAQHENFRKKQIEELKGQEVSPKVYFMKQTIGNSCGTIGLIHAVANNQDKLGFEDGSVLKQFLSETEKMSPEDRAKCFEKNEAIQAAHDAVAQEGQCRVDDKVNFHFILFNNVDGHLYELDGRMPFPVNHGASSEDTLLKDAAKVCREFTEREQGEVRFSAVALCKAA
Method in brief: as §1

[6] = target: T4, UCHL3 (UniProt P15374)
T4 sequence (whole entry): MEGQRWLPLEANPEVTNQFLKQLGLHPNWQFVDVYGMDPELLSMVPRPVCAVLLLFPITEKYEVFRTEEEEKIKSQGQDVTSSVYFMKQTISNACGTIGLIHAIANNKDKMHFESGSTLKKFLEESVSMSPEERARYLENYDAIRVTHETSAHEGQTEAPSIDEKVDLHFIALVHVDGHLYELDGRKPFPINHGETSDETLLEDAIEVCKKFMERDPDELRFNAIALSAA
Method in brief: as §1

[7] = target: T5, UCHL5 (UniProt Q9Y5K5)
T5 sequence (whole entry): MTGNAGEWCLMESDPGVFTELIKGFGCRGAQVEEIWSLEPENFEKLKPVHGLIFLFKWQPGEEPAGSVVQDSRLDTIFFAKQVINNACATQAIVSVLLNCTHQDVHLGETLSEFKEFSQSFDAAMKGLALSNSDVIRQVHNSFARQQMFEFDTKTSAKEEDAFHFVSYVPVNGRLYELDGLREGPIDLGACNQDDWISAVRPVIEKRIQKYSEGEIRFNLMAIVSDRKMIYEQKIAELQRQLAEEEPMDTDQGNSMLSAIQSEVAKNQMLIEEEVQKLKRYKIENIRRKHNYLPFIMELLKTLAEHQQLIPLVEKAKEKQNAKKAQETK
Method in brief: as §1

[8] = target: USP10 (UniProt Q14694)
Chain of USP10 (Q14694 whole entry): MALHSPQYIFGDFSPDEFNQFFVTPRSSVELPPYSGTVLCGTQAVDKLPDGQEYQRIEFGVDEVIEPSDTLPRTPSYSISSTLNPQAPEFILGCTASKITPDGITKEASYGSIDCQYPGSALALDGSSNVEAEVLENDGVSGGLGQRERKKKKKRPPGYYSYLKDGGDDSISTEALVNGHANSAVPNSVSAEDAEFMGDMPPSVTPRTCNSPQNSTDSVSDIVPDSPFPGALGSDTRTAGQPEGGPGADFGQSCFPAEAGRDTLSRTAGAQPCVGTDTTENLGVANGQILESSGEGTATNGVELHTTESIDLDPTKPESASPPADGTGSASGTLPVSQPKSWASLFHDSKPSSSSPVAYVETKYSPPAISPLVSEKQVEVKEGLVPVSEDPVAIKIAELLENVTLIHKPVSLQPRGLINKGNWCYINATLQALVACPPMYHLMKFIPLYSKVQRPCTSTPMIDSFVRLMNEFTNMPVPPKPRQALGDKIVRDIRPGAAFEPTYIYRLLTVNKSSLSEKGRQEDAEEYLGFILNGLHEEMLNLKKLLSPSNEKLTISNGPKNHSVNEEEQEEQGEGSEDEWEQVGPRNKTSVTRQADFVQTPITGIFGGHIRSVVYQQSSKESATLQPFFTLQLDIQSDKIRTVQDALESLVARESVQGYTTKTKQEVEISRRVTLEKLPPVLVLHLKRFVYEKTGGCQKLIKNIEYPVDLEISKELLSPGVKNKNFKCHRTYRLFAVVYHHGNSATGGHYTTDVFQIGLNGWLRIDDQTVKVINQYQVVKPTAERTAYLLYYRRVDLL
Method in brief: as §1

[9] = target: T6, USP15 (UniProt Q9Y4E8)
T6 sequence (whole entry): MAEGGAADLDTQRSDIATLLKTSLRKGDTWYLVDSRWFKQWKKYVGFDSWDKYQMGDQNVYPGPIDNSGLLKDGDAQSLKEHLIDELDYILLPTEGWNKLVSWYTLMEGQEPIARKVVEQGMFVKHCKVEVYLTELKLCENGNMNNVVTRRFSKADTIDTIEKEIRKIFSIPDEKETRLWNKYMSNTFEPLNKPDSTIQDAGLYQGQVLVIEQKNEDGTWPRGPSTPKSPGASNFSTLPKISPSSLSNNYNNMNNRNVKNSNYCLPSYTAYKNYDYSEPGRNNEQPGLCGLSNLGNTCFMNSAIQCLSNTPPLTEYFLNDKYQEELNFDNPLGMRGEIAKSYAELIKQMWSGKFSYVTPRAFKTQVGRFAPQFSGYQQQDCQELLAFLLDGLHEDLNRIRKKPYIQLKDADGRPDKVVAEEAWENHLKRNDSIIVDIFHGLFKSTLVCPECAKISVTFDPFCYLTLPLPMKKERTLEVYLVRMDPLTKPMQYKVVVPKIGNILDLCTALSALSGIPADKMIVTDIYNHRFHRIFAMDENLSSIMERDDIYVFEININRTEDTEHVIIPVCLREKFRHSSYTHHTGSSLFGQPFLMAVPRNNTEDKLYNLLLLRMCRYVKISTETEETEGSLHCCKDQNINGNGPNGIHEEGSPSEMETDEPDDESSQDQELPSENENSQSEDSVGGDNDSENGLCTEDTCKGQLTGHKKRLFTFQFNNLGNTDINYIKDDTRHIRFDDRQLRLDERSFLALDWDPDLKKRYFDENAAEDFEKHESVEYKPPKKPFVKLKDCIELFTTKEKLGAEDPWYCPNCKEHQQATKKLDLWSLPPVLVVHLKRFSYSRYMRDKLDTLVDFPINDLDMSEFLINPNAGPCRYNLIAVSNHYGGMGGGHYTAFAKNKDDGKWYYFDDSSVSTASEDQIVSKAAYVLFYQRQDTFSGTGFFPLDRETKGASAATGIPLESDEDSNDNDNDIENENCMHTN
Method in brief: as §1

[10] = target: USP16 (UniProt Q9Y5T5)
Chain of USP16 (Q9Y5T5 whole entry, looked up): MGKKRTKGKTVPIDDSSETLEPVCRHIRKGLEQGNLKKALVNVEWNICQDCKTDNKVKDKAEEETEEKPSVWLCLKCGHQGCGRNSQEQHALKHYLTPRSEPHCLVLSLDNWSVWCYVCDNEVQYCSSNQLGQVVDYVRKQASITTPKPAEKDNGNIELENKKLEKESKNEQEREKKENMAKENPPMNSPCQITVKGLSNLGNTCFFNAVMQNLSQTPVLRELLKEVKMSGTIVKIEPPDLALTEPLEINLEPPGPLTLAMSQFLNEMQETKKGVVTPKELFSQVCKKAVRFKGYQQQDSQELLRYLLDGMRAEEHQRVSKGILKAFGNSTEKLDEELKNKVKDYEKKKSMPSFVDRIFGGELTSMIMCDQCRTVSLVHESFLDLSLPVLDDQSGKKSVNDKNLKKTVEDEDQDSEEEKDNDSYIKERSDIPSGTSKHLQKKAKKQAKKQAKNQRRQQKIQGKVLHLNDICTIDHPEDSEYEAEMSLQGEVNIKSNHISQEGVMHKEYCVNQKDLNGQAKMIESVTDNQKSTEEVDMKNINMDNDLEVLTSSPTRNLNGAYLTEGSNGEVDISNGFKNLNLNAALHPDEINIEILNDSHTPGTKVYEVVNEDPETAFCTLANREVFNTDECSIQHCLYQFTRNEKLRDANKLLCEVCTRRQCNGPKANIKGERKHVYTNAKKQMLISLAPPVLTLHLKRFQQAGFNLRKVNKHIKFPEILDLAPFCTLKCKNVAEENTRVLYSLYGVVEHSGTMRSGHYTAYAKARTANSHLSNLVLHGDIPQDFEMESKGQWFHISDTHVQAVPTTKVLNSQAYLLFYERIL
Method in brief: as §1

Measured: log2 ratio of Biotin-Ahx-Ub-VS probe labelling

CC(NC(=O)CCl)c1cc2n(n1)CCCC2.Cl (stereo not given)
inactive: [1] -0.253 | [3] 0.0583 | [4] 0.0299 | [6] 0.315 | [7] -0.121 | [8] -0.153 | [9] 0.0201 | [10] -0.211
active: [2] -1.77 | [5] -2.03
